Assay outcomes (PubChem)
Compounds with a hit are over-represented: about 3.5% of the library has one in this group of screens.
LEDGF integ inh: blockers of LEDGF/p75-dependent integrase strand transfer – biochemical, TR-FRET, high throughput, primary screen. HIV-1 integrase (with human LEDGF/p75). TR-FRET IN-LEDGF/p75 DNA integration, Eu/Cy5. inhibition, % at 3.7 µM. 370,000 tested, 0.64% active. AID 743269, 2014;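 active means inhibition above the screen-wide mean plus 3 SD, cut at about 13% in these data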;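 further: signal is the Cy5 over europium emission ratio at 671 and 618 nm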
PG9 Ab binder: binders of HIV-1 gp120 antibody PG9, primary screen, biochemical, TR-FRET. TR-FRET gp120-PG9 antibody binding. inhibition, % at 6.7 µM. 360,000 tested, 0.43% active; in the data active means inhibition above about 8.5%
DNMT1 block: human DNMT1 methyltransferase inhibitors, primary screen, biochemical, molecular beacon, fluorescence, HinP1I cleavage, uHTS; DNA (cytosine-5)-methyltransferase 1 (Homo sapiens), P26358; inhibition (reported as % activation of signal), % at 10 µM; 360,000 tested, 0.83% active; AID 588458, 2011; in the data active means inhibition above about 50%
UHRF1 binding: UHRF1 methylated DNA binding inhibitors, primary screen, counter-screen for MBD2 inhibitor project, biochemical, TR-FRET, human UHRF1, single concentration; E3 ubiquitin-protein ligase UHRF1 (Homo sapiens), Q96T88; inhibition, % at 4.4 µM; AID 687016, 2013; UHRF1 binding to methylated oligo; 370,000 tested, 0.75% active; in the data active means inhibition above about 21%;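 further: UHRF1 SRA domain binding a hemimethylated CpG hairpin DNA probe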
rCAG binder: binders of r(CAG) RNA repeats, primary screen, biochemical, fluorescence; r(CAG) RNA repeat, TO-PRO-1 dye displacement fluorescence; inhibition, % at 3 µM; 370,000 tested, 1.3% active; AID 651821, 2012;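 active means inhibition above the plate cutoff, the mean of all test compounds on that plate plus 3 SD, cut at about 35% in these data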;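 further: higher means more dye released from RNA so lower well fluorescence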
MBD2 DNA inh: inhibitors of MBD2 binding to methylated DNA, primary screen, biochemical, TR-FRET, DNA-binding domain, human. inhibition, % at 4.4 µM. Methyl-CpG-binding domain protein 2 (Homo sapiens), Q9UBB5. AID 686964, 2013. MBD2 binding to methylated oligonucleotide. 370,000 tested, 0.31% active; in the data active means inhibition above about 13%
Target sequence (Q9UBB5 whole entry, looked up, the tested form may be a part): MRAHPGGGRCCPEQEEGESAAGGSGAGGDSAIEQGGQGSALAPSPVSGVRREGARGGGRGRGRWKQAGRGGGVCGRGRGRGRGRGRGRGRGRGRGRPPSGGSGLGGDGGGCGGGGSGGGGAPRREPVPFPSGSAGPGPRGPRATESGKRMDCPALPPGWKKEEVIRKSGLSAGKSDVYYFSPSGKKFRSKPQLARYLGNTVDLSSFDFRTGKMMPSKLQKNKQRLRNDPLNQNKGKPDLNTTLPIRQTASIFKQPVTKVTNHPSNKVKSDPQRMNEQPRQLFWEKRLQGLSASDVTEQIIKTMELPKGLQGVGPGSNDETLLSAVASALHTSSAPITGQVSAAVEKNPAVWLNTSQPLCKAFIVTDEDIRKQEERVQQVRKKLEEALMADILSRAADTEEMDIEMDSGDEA
rCAG binder conf: small molecules binding CAG repeat RNA – biochemical, fluorescence, confirmation; shares compounds with rCAG binder; r(CAG) RNA repeat, TO-PRO-1 dye displacement fluorescence; inhibition, % at 3 µM; 4,300 tested, 70% active; AID 652065, 2013;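 active means inhibition above a per-plate cutoff, the mean inhibition of sample wells plus 3 SD, cut at about 35% in these data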;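 further: loss of TO-PRO-1 fluorescence as compound displaces dye from 1x1 AA loop RNA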
DNA CAG counter: displacement of TO-PRO-1 from CAG DNA duplex, counter-screen for rCAG RNA repeat binder project, biochemical, fluorescence, TO-PRO-1 dye, d(CAG) DNA oligo. d(CAG) DNA oligo TO-PRO-1 dye displacement. inhibition, % at 3 µM. 4,300 tested, 94% active. shares compounds with rCAG binder;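 active means inhibition above its plate's cutoff, the mean test-well inhibition plus 3 SD, cut at about 4.8% in these data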;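 further: hits displace the dye from DNA and so lower well fluorescence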
DNA CAG DR: inhibitors of DNA CAG/GTC TO-PRO-1 complex, dose response, counter-screen for rCAG RNA repeat binder project, biochemical, fluorescence, TO-PRO-1 dye; shares compounds with rCAG binder; DNA CAG/GTC duplex TO-PRO-1 dye displacement fluorescence; IC50, µM; 250 tested, 20% active; in the data active means IC50 below about 10 µM
A number is an active result; n = inactive; x = not tested or not shown.

SMILES	LEDGF integ inh	PG9 Ab binder	DNMT1 block	UHRF1 binding	rCAG binder	MBD2 DNA inh	rCAG binder conf	DNA CAG counter	others
C#CCN1C(=O)S/C(=C\c2ccc(-c3ccc(C(=O)O)cc3C)o2)C1=O	n	n	79	41	48	n	43	16
CC1(C(=O)NCc2cccs2)Cc2c(-c3ccccc3)ccnc2O1 (stereo unspecified)	n	n	n	n	n	n	x	x
COc1ccc(S(=O)(=O)NCCc2ccc(F)cc2)cc1	n	n	n	n	n	n	x	x
Cc1ccc(F)c(NC(=O)/C(C#N)=C(\O)c2ccc(C(C)(C)C)cc2)c1	n	n	n	n	89	n	90	61
Nc1nc(-c2ccccc2)c(-c2ccccc2)n1N	n	n	n	n	n	n	x	x
Cc1ccc(NC(=S)NNc2ccc(C(=O)O)cc2[N+](=O)[O-])cc1C	n	n	n	n	35.4	n	n	10.1
COc1ccc(CC(=O)Nc2cc(F)ccc2F)cc1S(=O)(=O)N1CCOCC1	n	n	n	n	n	n	x	x
CCCCN(C(=O)c1ccccc1F)c1c(N)n(CCC)c(=O)[nH]c1=O	n	n	n	n	n	n	x	x
Cc1csc(NC(=O)CSc2nsc(SCC(=O)Nc3nc(C)cs3)c2C#N)n1	n	n	n	n	n	n	x	x
C/C(=N\NC(=O)c1cc(O)ccc1O)c1cccc(NC(=O)c2cccc(Cl)c2)c1	55	n	n	n	45	n	n	8.4
CC(C)N(C(=O)[C@H]1CC(CC(=O)NCCCn2ccnc2)C(=O)N2CCc3c([nH]c4ccccc34)[C@]12C)C(C)C (stereo partly specified)	n	n	n	n	n	n	x	x
C#CCCCN([C@H](C(=O)OC)C(C)C)S(=O)(=O)c1ccc(F)cc1Br	n	x	x	n	n	n	x	x
Cc1ccc(C(=O)NCCn2cc(SCC(=O)Nc3cc(C)on3)c3ccccc32)cc1	n	n	n	n	n	n	x	x
CCOC(=O)C1=C(C)NC(SCc2cc(=O)[nH][nH]2)=C(C#N)C1c1cccs1 (stereo unspecified)	n	n	n	n	59	n	39	17
CCc1nc2c(OCc3ccc(C(F)(F)F)cc3)cccn2c1N(C=O)Cc1ccc(OC)cc1	n	n	n	n	n	n	x	x
Cn1ncc2c(Nc3ccc(Br)cc3)nc(Nc3ccc(Br)cc3)nc21	n	n	n	n	49	n	n	13
COc1ccc(S(=O)(=O)/N=C2/NC(=O)/C(=C\c3cc(OC)c(OC)cc3[N+](=O)[O-])S2)cc1	n	n	n	n	75	n	63	23
CC(C)C[C@@H](C(=O)N[C@@H](C(=O)O)c1ccccc1)N1C(=O)N2CCc3c([nH]c4ccccc34)[C@@]2(C)C1=O	n	n	n	n	43	n	43	12
O=S(=O)(Nc1ncnc2sc3c(c12)CCC3)c1ccc2ccccc2c1	n	n	n	n	68.8	n	56.4	21.1
O=C(CSc1ncnc2sc3c(c12)CCCCC3)NCc1ccco1	n	n	n	n	n	n	x	x
CN1CCN(CCc2nc3cc(NC(=O)COc4ccc([N+](=O)[O-])cc4)ccc3n2C)CC1	n	n	n	n	n	n	x	x
CC1=C(C(=O)OCc2ccccc2)C(c2ccccc2OS(=O)(=O)c2ccc(C)cc2)NC(=O)N1CCCC(=O)O (stereo unspecified)	n	n	x	n	34.9	n	62.2	20.8
CN(Cc1ccco1)C(=O)[C@H](Cc1ccccc1)NC(=O)CC[C@H]1O[C@@H](n2ccc(=O)[nH]c2=O)[C@H](O)[C@@H]1O	n	n	n	n	n	n	x	x
O=C(/C=C(\O)c1ccccc1)C(=O)NNC(=O)c1ccccc1	n	n	n	n	n	n	x	x
CCOc1ccc(-n2c(SCC(=O)Nc3ccc(S(=O)(=O)Nc4nccs4)cc3)nnc2-c2ccc(C(C)(C)C)cc2)cc1	n	x	x	n	59.5	n	55.4	25.4
SMILES	LEDGF integ inh	PG9 Ab binder	DNMT1 block	UHRF1 binding	rCAG binder	MBD2 DNA inh	rCAG binder conf	DNA CAG counter	others
CC1CCc2sc(NC(=O)C3CC(Cl)=CCC3C(=O)O)c(C#N)c2C1 (stereo unspecified)	n	n	n	n	49	n	42	13
O=[N+]([O-])c1ccc(Cl)c(S(=O)(=O)Nc2ccc(-c3ccc(N4CCCC4)nn3)cc2)c1	n	n	n	n	47.1	n	39.3	11.6
O=C(C1CCN(S(=O)(=O)c2ccccc2)CC1)N1CCN(c2ccccc2)CC1	n	n	n	n	n	n	x	x
Cc1cc(NS(=O)(=O)c2ccc(Nc3nc(-c4ccc(C)c(C)c4)cs3)cc2)no1	n	n	n	n	88.1	n	84.0	54.5
CCC(C)Sc1ccc([C@@H]2[C@H]3C(=O)N(CC)C(=O)[C@H]3[C@]3(C(=O)OC)CCCN23)cc1OC (stereo partly specified)	n	n	n	n	n	n	x	x
CCCCC1=CC2=C(c3ccco3)C(=O)C(C)(OC(=O)c3ccc(OC)cc3)C(=O)C2=CN1CCCN(CC)CC (stereo unspecified)	n	n	n	n	n	n	x	x
COc1cc(/C=N/Nc2ccc(S(N)(=O)=O)cc2[N+](=O)[O-])cc(OC)c1O	n	n	n	n	n	n	x	x
Cc1ccc(NC(=S)NNC(=O)CSc2nnc(SCc3cccc4ccccc34)s2)cc1	n	x	x	n	52	n	51	20
CCCCC[C@@H]1C=C(C(=O)O)[C@H](c2ccc(F)cc2)N1S(=O)(=O)c1ccc(C)cc1	n	n	n	n	59	n	45	14
CCCCOC(=O)Nc1ccc(S(=O)(=O)Nc2cc(C)nc(C)n2)cc1	n	n	n	n	n	n	x	x
